The nature of test [1]: qHTS assay to identify small molecule agonists of the sonic hedgehog signaling (Shh) pathway (AID 1259368).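 Note: NIH/3T3-derived 3T3Gli1-Luc cells carrying a stable Gli1-driven firefly luciferase reporter; series mostly up to about 92 µM; nearly all actives have a fitted effect of over 15% in size.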 The method, boiled down: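 Cells of a mouse NIH/3T3 clone stably expressing luciferase under the Gli1 transcriptional response element are exposed to test chemicals for 24 hr at 37 C. Pathway activation is detected as a rise in luminescence.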
A general note: In qHTS, concentration-response curves come from the screen itself.

Test [2] in a line: qHTS assay to identify small molecule antagonists of the sonic hedgehog signaling (Shh) pathway (AID 1259369). Note: nearly all actives have a fitted effect of over 45% in size. The method, boiled down: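 Cells are plated and held 4hr at 37 C, compounds (DMSO) are pinned in, conditioned medium is added to stimulate the pathway, and after 24hr luciferase reagent is added for 30min before luminescence is read.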
In test [3] the target is Estrogen receptor beta (Homo sapiens) (UniProt Q92731). As to the kind of experiment: qHTS assay to identify small molecule agonists of the estrogen receptor beta (ER-beta) signaling pathway (AID 1259377; active = well fitted activation curve with a large enough effect in the signal ratio in the repeat runs, not every such curve was filed as active; the % refers to the signal ratio). The gist of the method:
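Reporter cells (HEK293T, ER-beta-UAS-bla) receive compounds or DMSO after a 6 hr pre-incubation. They then incubate 16 hr at 37C/5% CO2, and fluorescence from LiveBLAzer B/G substrate is measured after 2 hours at room temperature.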

Test [4] shares this target. As to the kind of experiment: qHTS assay to identify small molecule antagonists of the estrogen receptor beta (ER-beta) signaling pathway (AID 1259378; active = well fitted inhibition curve with a large enough effect in the signal ratio in the repeat runs, not every such curve was filed as active; the % refers to the signal ratio). The gist of the method: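 ER-beta-UAS-bla HEK293T cells in 2% charcoal-stripped FBS medium treated with compound plus 1nM final 17-beta-estradiol for 16 hr at 37C. Beta-lactamase reporter read by FRET substrate fluorescence after 2 hours at room temperature.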

Test [5] in a line: qHTS assay to identify small molecule agonists of the androgen receptor (AR) signaling pathway in the presence of an antagonist - cell viability counter screen (AID 1259379; active = well fitted curve in the direction sought with a large enough effect in the repeat runs; an effect the other way counts as inactive or inconclusive;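 note: MDA-kb2 human breast cancer cells carrying an MMTV luciferase reporter; series mostly up to about 92 µM; nearly all actives have a fitted effect of over 25% in size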). The gist of the method: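 Cytotoxicity is assessed by CellTiter-Fluor in MDA-kb2 cells carrying an MMTV-driven luciferase reporter. Cells receive 3.0uM nilutamide plus compounds at 15 concentrations and incubate 16 hr at 37C without CO2 before fluorescence reading.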

Test [6] in a line: qHTS assay to identify small molecule agonists of the estrogen receptor beta (ER-beta) signaling pathway - cell viability counter screen (AID 1259380; active = well fitted curve in the direction sought with a large enough effect in the repeat runs; an effect the other way counts as inactive or inconclusive; note: nearly all actives have a fitted effect of over 30% in size). The gist of the method:
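Cytotoxicity is measured in parallel with the reporter screen: after 16 hr compound exposure at 37C and a 2 hr LiveBLAzer step, CellTiter-Glo is added to the same ER-beta-UAS-bla HEK293T wells and luminescence read after 30 min.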

The target of test [7] is Androgen receptor (Homo sapiens) (UniProt P10275). Description: qHTS assay to identify small molecule agonists of the androgen receptor (AR) signaling pathway in the presence of an antagonist (AID 1259381). Note: nearly all actives have a fitted effect of over 15% in size. Note: potency is the fitted concentration of half-maximal effect. The method, boiled down:
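Agonist-mode confirmation screen: human MDA-kb2 cells stably expressing luciferase under an MMTV promoter bearing AR and GR response elements, co-treated with 3.0uM nilutamide (final). Luminescence measured after 16hr compound incubation.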

The nature of test [8]: qHTS assay to identify small molecule antagonists of the estrogen receptor beta (ER-beta) signaling pathway - cell viability counter screen (AID 1259382; active = well fitted curve in the direction sought with a large enough effect in the repeat runs; an effect the other way counts as inactive or inconclusive; note: series mostly up to about 92 µM; nearly all actives have a fitted effect of over 55% in size). The gist of the method:
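Cytotoxicity counter screen multiplexed with the beta-lactamase antagonist assay: GripTite HEK293T ER-beta-bla cells were treated 16 hr with test chemicals in the presence of 1nM 17-beta-estradiol, and viability was measured by CellTiter-Glo.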

Test [9] in a line: qHTS assay to identify small molecule agonists or antagonists of the thyroid stimulating hormone receptor (TSHR) signaling pathway - wild type cell line counter screen (AID 1259384). The method, boiled down: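 Wild-type Hek293 cells, 800/well, 18 h at 37C, then compound with Ro20-1724 for 30 min RT. cAMP by HTRF (cAMP-d2/anti-cAMP cryptate), 1 h RT, fluorescence read. 15 concentrations, triplicates.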

Test [10] concerns the target Thyrotropin receptor (Homo sapiens) (UniProt P16473). Description: qHTS assay to identify small molecule antagonists of the thyroid stimulating hormone receptor (TSHR) signaling pathway (AID 1259385). Note: nearly all actives have a fitted effect of over 20% in size. The gist of the method: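 TSHR-HEK293 cells (800/well) plated 18 h, then compounds with Ro20-1724 and TSH at 1.5 ng/mL final, 30 min at room temperature. cAMP quantified by HTRF (cAMP-d2/anti-cAMP-cryptate, 1 h); 15 concentrations in triplicate.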

A short description of test [11]: qHTS assay to identify small molecule agonists of the estrogen receptor alpha (ER-alpha) signaling pathway in the presence of an antagonist - cell viability counter screen (AID 1259386; active = well fitted curve in the direction sought with a large enough effect in the repeat runs; an effect the other way counts as inactive or inconclusive;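 note: series mostly up to about 92 µM; cells exposed to compounds for 22 h at 37 °C before the viability read; nearly all actives have a fitted effect of over 30% in size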). The method, boiled down:
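Cytotoxicity was measured in parallel with the ERE-luciferase agonist screen, in the same wells. The cells were VM7Luc4E2, which endogenously express ER-alpha, and treatment was with compounds plus 10.0nM ICI-182,780 for 22hr.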

In test [12] the target is Progesterone receptor (Homo sapiens) (UniProt P06401). As to the kind of experiment: qHTS assay to identify small molecule agonists of the progesterone receptor (PR) signaling pathway (AID 1346784). Note: nearly all actives have a fitted effect of over 30% in size. The gist of the method: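 Reporter assay, GripTite PR-UAS-bla HEK 293T cells: 16 hr exposure to DMSO-dissolved compounds at 37C, 5% CO2, in steroid-depleted (2% charcoal-stripped FBS) medium; beta-lactamase measured by FRET fluorescence.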
Progesterone receptor (Homo sapiens), sequence (P06401 whole entry, looked up): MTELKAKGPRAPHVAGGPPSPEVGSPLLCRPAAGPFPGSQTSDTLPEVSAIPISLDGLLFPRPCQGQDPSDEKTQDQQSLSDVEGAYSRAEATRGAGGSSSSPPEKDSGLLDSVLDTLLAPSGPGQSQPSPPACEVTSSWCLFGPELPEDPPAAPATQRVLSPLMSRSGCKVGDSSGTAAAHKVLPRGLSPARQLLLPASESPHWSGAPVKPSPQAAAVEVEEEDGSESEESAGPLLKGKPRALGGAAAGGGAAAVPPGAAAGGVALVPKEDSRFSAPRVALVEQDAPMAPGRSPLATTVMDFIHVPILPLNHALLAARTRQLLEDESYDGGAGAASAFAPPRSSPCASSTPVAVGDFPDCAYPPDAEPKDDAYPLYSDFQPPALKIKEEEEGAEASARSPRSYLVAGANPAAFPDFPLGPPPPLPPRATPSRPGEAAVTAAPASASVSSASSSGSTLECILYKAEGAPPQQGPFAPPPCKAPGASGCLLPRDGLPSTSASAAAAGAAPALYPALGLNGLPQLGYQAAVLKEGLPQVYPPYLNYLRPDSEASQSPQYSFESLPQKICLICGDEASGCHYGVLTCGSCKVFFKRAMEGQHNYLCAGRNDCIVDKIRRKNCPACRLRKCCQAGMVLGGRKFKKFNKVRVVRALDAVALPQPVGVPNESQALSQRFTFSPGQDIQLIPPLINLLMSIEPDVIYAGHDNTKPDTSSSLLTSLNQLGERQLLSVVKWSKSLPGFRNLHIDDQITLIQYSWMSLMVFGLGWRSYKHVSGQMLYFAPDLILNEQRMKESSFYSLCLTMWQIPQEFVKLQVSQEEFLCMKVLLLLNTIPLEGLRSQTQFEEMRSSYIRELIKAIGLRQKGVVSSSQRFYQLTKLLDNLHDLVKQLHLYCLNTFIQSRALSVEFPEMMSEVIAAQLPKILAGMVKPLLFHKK

Test [13] has the same target. Description: qHTS assay to identify small molecule antagonists of the progesterone receptor (PR) signaling pathway (AID 1346795; active = well fitted inhibition curve with a large enough effect in the signal ratio in the repeat runs, not every such curve was filed as active; the % refers to the signal ratio). The gist of the method:
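Stimulus R5020 at 1 nM final; cells HEK293T PR-UAS-bla; medium with 2% charcoal-stripped FBS; compound exposure 16 hr at 37C, 5% CO2; detection by FRET beta-lactamase substrate, 2 hr, room temperature.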

Test [14] in a line: qHTS assay to identify small molecule antagonists of the progesterone receptor (PR) signaling pathway - cell viability counter screen (AID 1346798; active = well fitted curve in the direction sought with a large enough effect in the repeat runs; an effect the other way counts as inactive or inconclusive; note: series mostly up to about 92 µM; nearly all actives have a fitted effect of over 50% in size). The method, boiled down:
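In the same plates used for the beta-lactamase readout, cell viability of compound- and R5020-treated PR-UAS-bla HEK293T cells (16 hr, 37C) was assessed by CellTiter-Glo luminescence.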

Test [15] can be described thus: qHTS assay to identify small molecule agonists of the progesterone receptor (PR) signaling pathway - cell viability counter screen (AID 1346799). Note: nearly all actives have a fitted effect of over 45% in size. The gist of the method: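 Multiplexed viability read: CellTiter-Glo luminescence, 30 min RT, following LiveBLAzer FRET measurement on PR-UAS-bla HEK293T cells exposed to compounds 16 hr.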
The nature of test [16]: qHTS assay to identify small molecule antagonists of the TGF-beta/Smad signaling pathway - cell viability counter screen (AID 1346824; active = well fitted curve in the direction sought with a large enough effect in the repeat runs; an effect the other way counts as inactive or inconclusive; note: nearly all actives have a fitted effect of over 50% in size). The method, boiled down: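 SBE-bla HEK 293T cells, incubated overnight, then compound plus 0.25 ng/mL TGF-beta1 (stock added) for 5 hr at 37 C. Viability was read in the same wells by CellTiter-Glo luminescence after 30 min at room temperature.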

For test [17], the target named is Thyrotropin-releasing hormone receptor (Homo sapiens) (UniProt P34981). As to the kind of experiment: qHTS assay to identify small molecule antagonists of the thyrotropin-releasing hormone receptor (TRHR) signaling pathway (AID 1346877; active = well fitted inhibition curve with a large enough effect in the repeat runs, not every such curve was filed as active; note: series mostly up to about 51 µM). The gist of the method:
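Antagonism is measured as suppression of the calcium response to 1 nM TRH in TRHR-HEK293 cells that have been dye-loaded for 2 h at 37 °C after overnight plating. Each compound is tested at 15 concentrations in triplicate.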

Test [18] concerns the target Estrogen receptor (Homo sapiens) (UniProt P03372). Description: qHTS assay to identify small molecule agonists of the estrogen receptor alpha (ER-alpha) signaling pathway in the presence of an antagonist (AID 1259383). Note: top concentration of the series differs between compounds; nearly all actives have a fitted effect of over 15% in size. The method, boiled down: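 Agonist-mode confirmation in the presence of the ER antagonist ICI-182,780 at 10.0nM final. Breast-derived VM7Luc4E2 reporter cells were exposed to compounds for 22hr, and ERE-driven luciferase was quantified by luminescence.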

A short description of test [19]: qHTS assay to identify small molecule agonists of the TGF-beta/Smad signaling pathway - cell viability counter screen (AID 1346829; active = well fitted curve in the direction sought with a large enough effect in the repeat runs; an effect the other way counts as inactive or inconclusive; note: top concentration of the series differs between compounds; nearly all actives have a fitted effect of over 45% in size). The method, boiled down:
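SBE-bla HEK 293T cells plated overnight, compound exposure 5 hr at 37 C. Viability read in the same wells by CellTiter-Glo luminescence after 30 min at room temperature, following the beta-lactamase read.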

Test [20] in a line: qHTS assay to identify small molecule agonists of the TGF-beta/Smad signaling pathway (AID 1346859; active = well fitted activation curve with a large enough effect in the signal ratio in the repeat runs, not every such curve was filed as active; the % refers to the signal ratio; note: series mostly up to about 77 µM). The gist of the method: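 Screening used HEK 293T SBE-bla cells at 4,000/well. Test agents: 5 hr, 37 C. Detection: FRET substrate, 2 hr RT, then excitation 405 nm with emissions at 460 and 530 nm.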

Structures are written as SMILES. Results filed as inconclusive are left out. Active and inactive are the calls of the source. Unless noted, calls come from the whole dose curve.

Estrogen receptor (Homo sapiens), sequence (P03372 whole entry, looked up): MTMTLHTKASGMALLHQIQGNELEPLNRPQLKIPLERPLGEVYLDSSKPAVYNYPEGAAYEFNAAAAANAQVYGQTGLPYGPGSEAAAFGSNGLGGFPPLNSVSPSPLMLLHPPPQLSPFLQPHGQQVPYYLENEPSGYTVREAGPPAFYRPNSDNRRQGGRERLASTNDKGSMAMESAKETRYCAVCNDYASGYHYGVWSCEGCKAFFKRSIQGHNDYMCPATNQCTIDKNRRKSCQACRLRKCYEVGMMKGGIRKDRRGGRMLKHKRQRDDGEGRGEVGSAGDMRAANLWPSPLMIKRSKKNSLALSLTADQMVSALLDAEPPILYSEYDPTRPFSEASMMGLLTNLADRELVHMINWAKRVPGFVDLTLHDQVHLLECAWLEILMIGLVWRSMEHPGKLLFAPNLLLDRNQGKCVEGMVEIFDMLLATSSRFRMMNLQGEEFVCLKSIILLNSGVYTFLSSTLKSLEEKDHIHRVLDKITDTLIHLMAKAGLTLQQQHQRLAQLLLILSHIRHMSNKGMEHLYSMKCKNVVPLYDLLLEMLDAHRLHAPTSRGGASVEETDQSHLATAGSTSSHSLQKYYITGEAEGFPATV
Androgen receptor (Homo sapiens), sequence (P10275 whole entry, looked up): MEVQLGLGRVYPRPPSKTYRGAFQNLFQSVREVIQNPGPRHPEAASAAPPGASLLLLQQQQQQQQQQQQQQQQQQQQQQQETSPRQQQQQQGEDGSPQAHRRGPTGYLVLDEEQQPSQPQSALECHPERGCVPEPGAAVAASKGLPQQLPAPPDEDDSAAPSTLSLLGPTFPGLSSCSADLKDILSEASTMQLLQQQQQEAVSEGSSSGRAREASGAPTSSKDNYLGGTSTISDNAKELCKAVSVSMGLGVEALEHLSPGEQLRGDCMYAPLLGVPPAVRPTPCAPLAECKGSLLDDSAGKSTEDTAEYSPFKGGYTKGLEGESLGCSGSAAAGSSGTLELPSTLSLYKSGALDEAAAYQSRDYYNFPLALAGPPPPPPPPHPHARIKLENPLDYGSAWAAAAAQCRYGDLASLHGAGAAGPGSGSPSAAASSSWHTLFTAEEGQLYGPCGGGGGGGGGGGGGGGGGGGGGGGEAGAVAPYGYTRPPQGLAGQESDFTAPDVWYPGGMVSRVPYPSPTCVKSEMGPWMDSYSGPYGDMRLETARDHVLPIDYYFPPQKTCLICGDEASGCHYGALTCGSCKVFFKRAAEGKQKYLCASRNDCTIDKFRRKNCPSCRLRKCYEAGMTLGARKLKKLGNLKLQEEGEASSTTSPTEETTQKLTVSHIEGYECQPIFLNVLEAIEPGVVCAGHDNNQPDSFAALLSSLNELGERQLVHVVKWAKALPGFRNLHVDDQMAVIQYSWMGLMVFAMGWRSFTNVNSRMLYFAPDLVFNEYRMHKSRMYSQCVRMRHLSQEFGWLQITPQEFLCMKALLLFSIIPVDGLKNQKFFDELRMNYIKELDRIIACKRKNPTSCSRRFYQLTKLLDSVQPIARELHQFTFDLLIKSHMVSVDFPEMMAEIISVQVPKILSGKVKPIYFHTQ
Thyrotropin-releasing hormone receptor (Homo sapiens), sequence (P34981 whole entry, looked up): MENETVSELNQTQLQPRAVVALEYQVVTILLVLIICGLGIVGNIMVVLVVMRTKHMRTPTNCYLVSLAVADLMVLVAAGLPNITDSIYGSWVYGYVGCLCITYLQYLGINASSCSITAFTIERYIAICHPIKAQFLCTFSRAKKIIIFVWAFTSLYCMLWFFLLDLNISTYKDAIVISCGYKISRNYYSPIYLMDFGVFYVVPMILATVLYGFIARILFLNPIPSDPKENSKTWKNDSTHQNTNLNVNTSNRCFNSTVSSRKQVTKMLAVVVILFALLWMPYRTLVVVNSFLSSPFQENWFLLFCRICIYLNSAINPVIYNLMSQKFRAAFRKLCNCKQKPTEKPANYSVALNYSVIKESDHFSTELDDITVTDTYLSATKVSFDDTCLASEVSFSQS
Thyrotropin receptor (Homo sapiens), sequence (P16473 whole entry, looked up): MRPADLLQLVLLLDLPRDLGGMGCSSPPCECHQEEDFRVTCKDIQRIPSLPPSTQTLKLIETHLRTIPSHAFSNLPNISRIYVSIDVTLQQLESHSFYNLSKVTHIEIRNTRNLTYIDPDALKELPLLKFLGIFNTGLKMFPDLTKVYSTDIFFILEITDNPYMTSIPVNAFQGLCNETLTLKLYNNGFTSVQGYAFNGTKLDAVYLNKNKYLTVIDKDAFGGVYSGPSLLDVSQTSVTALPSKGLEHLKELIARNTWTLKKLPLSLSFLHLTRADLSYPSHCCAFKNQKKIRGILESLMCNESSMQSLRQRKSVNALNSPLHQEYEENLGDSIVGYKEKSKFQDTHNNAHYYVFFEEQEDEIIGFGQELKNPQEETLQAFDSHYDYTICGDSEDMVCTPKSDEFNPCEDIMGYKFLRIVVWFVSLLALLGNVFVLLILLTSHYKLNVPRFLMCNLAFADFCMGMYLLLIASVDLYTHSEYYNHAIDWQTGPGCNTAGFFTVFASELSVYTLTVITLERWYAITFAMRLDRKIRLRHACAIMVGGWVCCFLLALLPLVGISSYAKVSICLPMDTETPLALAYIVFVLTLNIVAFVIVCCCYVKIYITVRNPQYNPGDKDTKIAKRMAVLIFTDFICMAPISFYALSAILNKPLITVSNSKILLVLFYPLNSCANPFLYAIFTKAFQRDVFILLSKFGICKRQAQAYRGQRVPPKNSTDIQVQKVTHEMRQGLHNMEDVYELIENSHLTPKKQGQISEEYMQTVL
Estrogen receptor beta (Homo sapiens), sequence (Q92731 whole entry, looked up): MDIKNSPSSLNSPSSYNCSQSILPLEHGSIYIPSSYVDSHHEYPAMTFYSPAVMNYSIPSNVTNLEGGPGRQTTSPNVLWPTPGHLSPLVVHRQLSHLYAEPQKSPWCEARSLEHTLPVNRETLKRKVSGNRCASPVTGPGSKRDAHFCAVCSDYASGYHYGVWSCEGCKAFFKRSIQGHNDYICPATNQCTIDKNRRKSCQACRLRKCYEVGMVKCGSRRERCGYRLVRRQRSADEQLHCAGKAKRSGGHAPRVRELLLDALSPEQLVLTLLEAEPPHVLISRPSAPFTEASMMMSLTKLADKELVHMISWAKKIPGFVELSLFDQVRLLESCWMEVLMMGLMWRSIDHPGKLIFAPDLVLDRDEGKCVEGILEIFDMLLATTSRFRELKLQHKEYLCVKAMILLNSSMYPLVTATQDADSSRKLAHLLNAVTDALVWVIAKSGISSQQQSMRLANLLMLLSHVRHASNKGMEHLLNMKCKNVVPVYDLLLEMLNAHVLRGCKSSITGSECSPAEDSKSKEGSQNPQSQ

In the case of `CCc1cccc2c(CCO)c[nH]c12`, the outcome in [1], in test [3], in [4], in test [9] and in test [17] was inactive. Besides, the Potency result in test [2], in [5], in [6], in [7], in test [8] and in [10] was “inactive” in each case. In addition, the Potency entry in [11], in [12], in [13], in test [14], in [15] and in test [16] was “inactive” each time.

Regarding `O=C(O)Cc1ccc(CCNS(=O)(=O)c2ccc(Cl)cc2)cc1`, the call in test [1], in test [3], in test [4], in test [9], in test [19] and in [20] was inactive. Also, the compound was classed as inactive in test [17]. Also, the Potency entry in [2], in [5], in [6], in test [8], in test [18] and in test [10] was “inactive” throughout. Besides, the Potency result in [11], in test [12], in test [13], in test [14], in [15] and in test [16] was “inactive” throughout.

Turning to `CC(=O)CC(C)C`, the compound was classed as inactive in [1], in test [3], in test [4], in test [9], in test [19] and in [20]. Further, the Potency entry in [2], in test [5], in test [6], in [7], in test [8] and in test [10] was “inactive” each time. Besides, the Potency result in test [11], in test [12], in test [13], in [14], in test [15] and in test [16] was “inactive” each time.

As to `FC1(F)C(F)(F)C(F)(F)C2(F)C(F)(F)C(F)(F)C(F)(F)C(F)(F)C2(F)C1(F)F` (centres undefined), the compound was classed as inactive in test [1], in test [3], in test [4], in test [9] and in [20]. Also, the Potency entry in [2], in test [5], in test [6], in test [7], in test [8] and in test [18] was “inactive” throughout. In addition, the Potency entry in test [10], in [11], in [12], in [13], in test [14] and in test [15] was “inactive” each time. The Potency entry in test [16] is “inactive”.

For `NS(=O)(=O)c1cc(C(=O)NN2C[C@H]3[C@H]4CCC(C4)[C@H]3C2)ccc1Cl`, the compound was classed as inactive in test [1], in [3], in test [4], in [9], in [20] and in test [17]. For the same compound, the Potency result in test [2], in test [5], in [6], in test [7], in test [8] and in test [18] was “inactive” each time. For the same compound, the Potency entry in test [10], in test [11], in [12], in test [13], in test [14] and in test [15] was “inactive” throughout. For the same compound, the Potency entry in test [16] is “inactive”.

In the case of `CC(=O)Nc1ccc(S(N)(=O)=O)cc1`, the result in test [1], in test [3], in test [4], in test [9] and in [17] was inactive. Besides, the Potency result in test [2], in [5], in test [6], in [7], in test [8] and in test [18] was “inactive” throughout. Moreover, the Potency result in [10], in [11], in test [12], in [13], in test [14] and in test [15] was “inactive” in each case.

Turning to `O=C(O)COc1nn(Cc2ccccc2)c2ccccc12`, the compound was classed as inactive in test [1], in test [3], in test [4], in [9] and in [17]. Also, the Potency entry in [2], in test [5], in test [6], in [8], in test [18] and in test [10] was “inactive” in each case. For the same compound, the Potency result in test [11], in [12], in test [13], in [14], in test [15] and in [16] was “inactive” each time. In [7], the Potency is 33.5 µM (active).

In the case of `ClC(Cl)(Br)Br`, the outcome in test [1], in test [3], in test [4], in test [9] and in test [19] was inactive. In addition, the Potency result in test [2], in [5], in test [6], in [7], in [8] and in test [18] was “inactive” throughout. For the same compound, the Potency entry in test [10], in test [11], in test [12], in test [13], in [14] and in test [15] was “inactive” in each case. The Potency result in test [16] was “inactive”.

Source of the values: PubChem BioAssay (Tox21).
